Compound activity (PubChem)
Most compounds without a hit are left out; they make up all but 10% or so of the library.
Mm-Cpn inhibitor: Inhibitors of TCP-1 ring complex (TRiC) of Methanococcus maripaludis (MmCpn): qHTS | Potency, µM (doses to about 76.9 µM), without a hit: top-dose activity, negative = inhibition, most hits filed as inhibitors | Chaperonin Mm-Cpn (Methanococcus maripaludis) | 0.031% of 330,000 active | purified Mm-Cpn ATPase, ADP Transcreener TR-FRET | AID 504842, 2011; also: potency is read from the fitted curve at half-maximal effect; nearly all actives have a fitted effect of over 80% in size
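ATPase turnover read by TR-FRET ADP competition (Eu cryptate antibody/ADP-d2, 665/590 nm): 10uM ATP final, 25nM Mm-CPN final, 30 min 37degC after 10-min compound preincubation, pH 7.4 Tris/KCl/MgCl2/DTT buffer.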
Sfp PPTase inh: qHTS Assay for Inhibitors of Bacillus subtilis Sfp phosphopantetheinyl transferase (PPTase); 4'-phosphopantetheinyl transferase ffp (Bacillus subtilis), Q9F4F7; Biochemical Sfp PPTase activity, qHTS; Potency, µM, for the others: largest response in the series, negative = inhibition, hits mostly inhibitors; 3.5% of 310,000 active; AID 1490, 2009;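 also: the enzyme is Sfp with the accession as filed and its product quenches rhodamine fluorescence; potency is read from the fitted curve at half-maximal effect; 0% = enzyme reaction without inhibitor and -100% = no enzyme wells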
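After 15 min at room temperature with compound, 15 nM Sfp received 5 uM rhodamine-CoA plus 12.5 uM BHQ-2-ybbR (50 mM Hepes pH 7.6, 10 mM MgCl2). Rate came from the fluorescence difference over 30 min, ex 525/em 598 nm.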
VDR inh: Inhibitors of the vitamin D receptor (VDR): qHTS. Vitamin D3 receptor (Homo sapiens), P11473. VDR-SRC2-3 peptide fluorescence polarization, 2 h. Potency, µM, for inactives: max response, negative = inhibition, hits mostly inhibitors. 0.93% of 400,000 active. AID 504847, 2011; also: potency is read from the fitted curve at half-maximal effect
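Measured by FP: displacement of SRC2-3 coactivator peptide from VDR by library compounds, following a two-hour ambient incubation.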
CCT modulator: High-Throughput Screening for Modulators of Cytosolic Chaperonin Activity; activity change, % (concentration not given with the values), hits read low; purified chaperonin ATPase assay, HTRF ADP detection, 30 min; 0.3% of 360,000 active; in the data active = activity change below about -30%
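ATPase activity: ADP formed was measured by HTRF Transcreener (665/615 nm ratio) after 30 min at 37 deg C with 10 uM ATP. Compounds screened at one 76 uM concentration against 40 or 20 nM TRiC in Tris pH 7.4/KCl/MgCl2/DTT buffer.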
PLK1 PBD inh: qHTS for Inhibitors of PLK1-PDB (polo-like kinase 1 - polo-box domain): Primary Screen; Potency, µM, without a hit: max response, negative = inhibition, most hits filed as inhibitors; Plk1 PBD binding of FITC phosphopeptide, fluorescence polarization; 2.8% of 360,000 active; AID 720504, 2013; Serine/threonine-protein kinase PLK1 (Homo sapiens), P53350; also: potency is read from the fitted curve at half-maximal effect; series mostly up to about 57 µM; nearly all actives have a fitted effect of over 65% in size
Target sequence (P53350 whole entry, looked up, the tested form may be a part): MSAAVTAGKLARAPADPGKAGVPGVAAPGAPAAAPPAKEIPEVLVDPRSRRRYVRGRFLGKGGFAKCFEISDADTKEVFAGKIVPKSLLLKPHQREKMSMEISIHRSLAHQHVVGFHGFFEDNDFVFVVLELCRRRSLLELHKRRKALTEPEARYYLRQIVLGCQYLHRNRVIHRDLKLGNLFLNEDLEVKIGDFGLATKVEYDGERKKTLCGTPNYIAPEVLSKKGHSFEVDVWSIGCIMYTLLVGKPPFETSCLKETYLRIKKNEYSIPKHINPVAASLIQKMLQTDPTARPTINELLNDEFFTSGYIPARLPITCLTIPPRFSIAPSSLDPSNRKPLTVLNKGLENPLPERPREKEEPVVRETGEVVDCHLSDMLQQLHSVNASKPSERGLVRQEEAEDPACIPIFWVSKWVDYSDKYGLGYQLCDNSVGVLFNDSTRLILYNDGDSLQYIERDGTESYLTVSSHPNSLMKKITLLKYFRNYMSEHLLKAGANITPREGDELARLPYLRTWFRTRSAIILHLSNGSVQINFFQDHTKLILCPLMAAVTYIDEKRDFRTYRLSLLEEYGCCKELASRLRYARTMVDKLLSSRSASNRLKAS
G9a block: qHTS Assay for Inhibitors of Histone Lysine Methyltransferase G9a; Histone-lysine N-methyltransferase EHMT2 (Homo sapiens), Q96KQ7; G9a H3K9 monomethylation, AlphaScreen, 2 h; Potency, µM (doses to about 102 µM), without a hit: at the top dose activity, negative = inhibition, usual class: inhibitors; 8.8% of 350,000 active; also: potency is read from the fitted curve at half-maximal effect; nearly all actives have a fitted effect of over 75% in size
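Readings reflect AlphaScreen signal from monomethyl-H3K9 antibody detection. HMT at 20 nM; substrate b-H3K9 500 nM; cofactor SAM 20 uM; 2 h RT reaction; compounds tested as titrations in qHTS with 15 min preincubation.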
Numbers without * were called inactive; [ ] = remark or other dose. Unless noted, calls follow the shape of the dose curve; as a rule, active = well fitted curve in the direction sought with a large enough effect; inconclusive = small, poorly fitted or top-dose-only effect, or another doubt; inactive = no such curve, though single readings can be large; an effect the other way counts as inactive or inconclusive. Unless noted, % is scaled to controls: 0 for no effect and ±100 for the full control effect.

Results for CCOC(=O)C1CCN(CC(=O)N2C(C)CCCC2C)CC1 (configuration not stated) ?
Mm-Cpn inhibitor: 1.9%; Sfp PPTase inh: inconclusive; VDR inh: inconclusive; CCT modulator: 0.9; PLK1 PBD inh: -8.0%; G9a block: 8.91µM*

What do the screens show for `O=C(c1ccc([N+](=O)[O-])cc1)N1CCSC1c1cccc(Cl)c1` (configuration not stated)?
Mm-Cpn inhibitor: -0.8%; Sfp PPTase inh: 5.6%; VDR inh: 6.2%; CCT modulator: -4.7; PLK1 PBD inh: inconclusive; G9a block: 79.4µM*

How did CCCCCOC(=O)Nc1ccc(S(=O)(=O)Nc2cccc([N+](=O)[O-])c2)cc1 do in these assays?
Mm-Cpn inhibitor: 0.4%; Sfp PPTase inh: 36.8%; VDR inh: 13.3%; CCT modulator: -52.8*; PLK1 PBD inh: -9.7%; G9a block: -7.6%[59 µM]

What do the screens show for `Cc1ccc(C=C(C#N)C(=O)c2ccccc2)cc1`?
CCT modulator: -1.3; PLK1 PBD inh: 1.89µM*

Results for Cc1nn(C)c(C)c1N=Cc1c(O)ccc2ccccc12 ?
Mm-Cpn inhibitor: -0.9%; Sfp PPTase inh: -24.5%; VDR inh: 5.0%; CCT modulator: -3.1; PLK1 PBD inh: -16.7%; G9a block: inconclusive

How did NC(=O)N/N=C/c1ccc(-c2ccc(S(=O)(=O)Nc3ncccn3)cc2)o1 do in these assays?
Mm-Cpn inhibitor: 0.7%; VDR inh: -9.7%; CCT modulator: -3.3; PLK1 PBD inh: -7.8%; G9a block: 11.2µM*

What do the screens show for `CCOc1ccc2nc(NC(=O)CN3CCN(CC)CC3)sc2c1`?
Mm-Cpn inhibitor: -1.5%; Sfp PPTase inh: -5.9%; VDR inh: -21.2%; CCT modulator: 0.6; PLK1 PBD inh: -5.3%; G9a block: 44.7µM*

How did Cc1ccc(NC(=O)COC(=O)/C=C/c2ccc(Br)o2)cc1S(=O)(=O)N(C)C do in these assays?
Mm-Cpn inhibitor: -0.7%; Sfp PPTase inh: inconclusive; VDR inh: -9.2%; CCT modulator: 1.4; PLK1 PBD inh: 4.3%; G9a block: inconclusive

Results for CCCN1CCN(C(=S)Nc2ccc([N+](=O)[O-])cc2)CC1 ?
Mm-Cpn inhibitor: 2.8%; Sfp PPTase inh: inconclusive; VDR inh: -1.7%; CCT modulator: -1.9; PLK1 PBD inh: inconclusive; G9a block: 28.2µM*

How did COc1cccc(CNS(=O)(=O)c2cc3[nH]c(=O)c(=O)[nH]c3cc2C)c1 do in these assays?
VDR inh: 11.7%; G9a block: 6.2%[59 µM]

How did COc1cccc(NC(=O)c2sc3nc(C)c(C(=O)Nc4ccc(C)cc4C)c(-c4ccco4)c3c2N)c1 do in these assays?
VDR inh: -24.6%; G9a block: -15.8%[59 µM]

How did Cc1ccc(S(=O)(=O)c2nc(-c3ccccc3Cl)oc2N(C)C)cc1 do in these assays?
Mm-Cpn inhibitor: 0.8%; Sfp PPTase inh: 3.4%; VDR inh: 1.3%; CCT modulator: -1.3; PLK1 PBD inh: 4.4%

Results for O=C(N/N=C/c1ccco1)c1cccc(N2CCCC2=O)c1 ?
Mm-Cpn inhibitor: 0.3%; Sfp PPTase inh: 14.8%; VDR inh: -21.6%; CCT modulator: -0.9; PLK1 PBD inh: -3.5%; G9a block: 17.5%[59 µM]

Results for c1coc(-c2nc3ccccn3c2Nc2ccc3c(c2)OCCO3)c1 ?
VDR inh: 6.0%; G9a block: 12.6µM*

Results for CCS(=O)(=O)N1CCN(C2CCC(c3ccccc3)CC2)CC1 (configuration not stated) ?
Mm-Cpn inhibitor: -1.2%; Sfp PPTase inh: inconclusive; G9a block: 10µM*

What do the screens show for `COc1cc(/C=C2\SC(=S)N(N3CCOCC3)C2=O)ccc1O`?
Mm-Cpn inhibitor: 1.2%; Sfp PPTase inh: 1.7%; VDR inh: -4.0%; CCT modulator: -1.1; PLK1 PBD inh: inconclusive; G9a block: 20.4%[59 µM]

What do the screens show for `O=C(Nc1nc2ccccc2c(=O)s1)c1ccc(F)cc1Cl`?
Mm-Cpn inhibitor: -9.9%; Sfp PPTase inh: -13.5%; VDR inh: 0.8%; CCT modulator: -0.1; PLK1 PBD inh: inconclusive; G9a block: 70.8µM*

How did COC(=O)C1=C(C)OC(N)=C(C#N)C1c1cc2cc(C)ccc2nc1Cl (configuration not stated) do in these assays?
Mm-Cpn inhibitor: -5.1%; Sfp PPTase inh: 12.6%; VDR inh: 0.2%; CCT modulator: -3.6; PLK1 PBD inh: -7.5%; G9a block: 39.8µM*

How did COc1ccc(/C=N/Nc2cc(N(C)C)nc(N(C)C)n2)cc1 do in these assays?
Mm-Cpn inhibitor: -1.4%; Sfp PPTase inh: -15.5%; VDR inh: -5.2%; CCT modulator: 1.9; PLK1 PBD inh: -0.9%; G9a block: 4.47µM*

How did COC(=O)C(C(=O)OC)C(c1ccccc1)C(C(=O)c1ccccc1)[N+](=O)[O-] (configuration not stated) do in these assays?
Mm-Cpn inhibitor: -1.7%; Sfp PPTase inh: 4.5%; VDR inh: 12.0%; CCT modulator: -0.9; PLK1 PBD inh: -26.4%; G9a block: 50.1µM*

Results for O=C(NCc1ccccc1)c1cc2sccc2n1Cc1ccc(Cl)cc1 ?
VDR inh: -5.1%; G9a block: -24.2%[59 µM]

What do the screens show for `Cc1cc(=O)[nH]c2ccccc12`?
Mm-Cpn inhibitor: 3.9%; Sfp PPTase inh: 12.5%; VDR inh: -11.7%; CCT modulator: 1.8; PLK1 PBD inh: -10.0%; G9a block: -11.7%[59 µM]

Results for CCCOc1ccc(-c2nn(-c3ccccc3)cc2C2NC(=O)NC(C)=C2C(=O)OC)cc1C (configuration not stated) ?
VDR inh: 6.0%; G9a block: -12.2%[59 µM]

What do the screens show for `O=C(c1ccc(O)cc1)c1ccc(Cl)cc1`?
Mm-Cpn inhibitor: 0.7%; Sfp PPTase inh: 20.8%; VDR inh: -10.4%; CCT modulator: -1.2; PLK1 PBD inh: -12.5%; G9a block: 8.3%

How did Nn1c(Cc2ccc(F)cc2)n[nH]c1=S do in these assays?
Mm-Cpn inhibitor: 2.6%; Sfp PPTase inh: -29.3%; VDR inh: 4.4%; CCT modulator: 2.3; PLK1 PBD inh: 18.9µM*; G9a block: 3.55µM*

What do the screens show for `CCCNC(=S)Nc1ccc2nc(-c3ccccn3)c(-c3ccccn3)nc2c1`?
Mm-Cpn inhibitor: -4.1%; Sfp PPTase inh: 17.8µM*; VDR inh: -10.6%; CCT modulator: -0.8; PLK1 PBD inh: -7.1%; G9a block: 12.6µM*

What do the screens show for `Cc1ccc(CNC(=O)CCc2nc3cccnc3n2Cc2ccccc2)cc1`?
VDR inh: -2.8%; G9a block: -2.9%[59 µM]
